Holding throughout (test): NCI-60 one-dose screen, 48 h (100 = growth as untreated, 0 = no growth, -100 = all killed)
Settings in all cases: 10 µM unless noted

Test [1] relates to NCI-H23 lung.
Test [2] relates to NCI-H226 lung.
Test [3] relates to NCI-H322M lung.
In test [4] the test system is HOP-62 NSCLC.
In test [5] the test system is NCI-H460 lung.
The subject of test [6] is NCI-H522 lung.
Test [7] deals with A549/ATCC NSCLC.
Test [8] relates to 786-0 renal.
Test [9] concerns COLO 205 colon.
Test [10] deals with DU-145 prostate.
For test [11], the system named is K-562 leukemia.
Test [12] deals with MALME-3M melanoma.
In test [13] the test system is MDA-MB-231 breast.
The subject of test [14] is RXF 393 renal.
Test [15] concerns SF-268 CNS.
Test [16] relates to SF-295 CNS.
Test [17] concerns SF-539 CNS.
Test [18] relates to UACC-257 melanoma.
Test [19] relates to M14 melanoma.
Test [20] has as its system HOP-92 NSCLC.

Structures are written as SMILES. Values joined by “and” are separate entries in the source; they are usually repeats but may differ in a detail not shown here. Identical values can stand only once. This is part of a sample that, as a whole, favours compounds with a hit. Of some 83,000 tested, about 20% had one in any assay.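 The endpoint reported here, percent growth, reads 100 for growth as untreated, 0 for no net growth and -100 for all cells dead.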 Values without a mark were called inactive. Active and inactive are the calls of the source. The calls were made as follows: active = growth percent below 10; inactive = the rest.

In the case of `NC(=S)N/N=C/c1ccc(Cl)s1`, the growth in test [1] was 106%; in test [2], 97.4%; in test [3] it was 101%; in test [4] it was 109%; in test [5] it was 101%; in [6] it was 98.6%. Moreover, the growth in [7] was 106%; in [8], 105%; in [9] it was 105%; in test [10] it was 106%; in test [11], 99.5%; in [12], 104%. Besides, the growth in [13] is 110%; in test [14], 99.9%; in test [15], 102%; in [16], 103%; in [17], 100%; in test [18], 104%. Further, the growth in test [19] is 105%.

On to `O=C1c2cccnc2-c2nccc3c2c1nc1cc(Br)ccc13`, for which the growth in test [1] is -78.4% (active) and -66.2% (active); in test [2], -43.8% (active) and -48.5% (active); in test [3], -99.2% (active) and -89.2% (active); in [4], -68.6% (active) and -85.7% (active); in test [5] it was -52.9% (active) and -78.6% (active); in test [20], -17.1% (active) and -72.6% (active). The growth in test [6] was -60.8% (active) and -66% (active); in [7], -65.9% (active) and -81% (active); in test [8] it was -86.6% (active) and -85.6% (active); in test [10], -88.9% (active) and -99.9% (active); in test [11], -87.4% (active) and -25.6% (active); in [12], 8.18% (active). Further, the growth in [13] is -9.52% (active) and -58% (active); in test [14], -51.7% (active) and -90.9% (active); in [15] it was -1.91% (active) and -63.6% (active); in [16], 0% (active) and -84.3% (active); in [17] it was -87.2% (active) and -90.5% (active); in test [18] it was -78.4% (active) and -83.7% (active). Further, in test [19], the growth is -77.1% (active).

Regarding `CN(C)CCOc1ccc2c(c1)C(=O)/C(=C\c1ncc([N+](=O)[O-])n1C)C2`, the growth was -42.7% (active) in test [1]; -38.5% (active) in test [2]; 6.13% (active) in test [3]; -17.8% (active) in [4]; -57.5% (active) in test [5]; -59.8% (active) in [6]. Also, the growth was -29.6% (active) in test [7]; -26.4% (active) in test [8]; -91.9% (active) in [9]; -37.8% (active) in test [10]; -39.7% (active) in [11]; -72.7% (active) in test [12]. The growth was -21.1% (active) in test [13]; -60.5% (active) in [14]; -44.4% (active) in test [15]; -12.7% (active) in test [16]; -73.2% (active) in [17]; -38.6% (active) in test [18]. The growth in test [19] is -67.2% (active).

Regarding `CCCCCCCCCCCCCCCCOP(=O)([O-])OCC[N+](C)(C)C`, the growth in [1] is 73.6%; in test [2], 31.5%; in test [3] it was 81.8%; in test [4], 19.5%; in [5], 3.97% (active); in [20], -24.8% (active). Moreover, the growth in test [6] is -55.1% (active); in test [7], 31.8%; in test [8], 48.6%; in test [10], 82.2%; in [11], 64.6%; in [12], 74.1%. The growth in [13] was 36.8%; in test [14], -32.1% (active); in test [15], 32.5%; in test [16], 28%; in test [17], 55.9%; in test [18] it was 76.7%. For the same compound, the growth in test [19] was -10.6% (active).

Consider `CC1OC(OC2C(OC3CCC4(C)C(CCC5(C)C4CC=C4C6CC(C)(C)CCC6(CO)C(O)CC45C)C3(C)C)OC(C(=O)O)C(OC3OC(COC4OC(CO)C(O)C(O)C4O)C(O)C(O)C3O)C2O)C(O)C(O)C1O` (stereo not drawn), for which the growth in test [1] was -82.1% (active); in test [2], -63.6% (active); in test [3], -96.2% (active); in [4], -71.6% (active); in [5], 15.4%; in [6], -64.9% (active). The growth in test [7] was -70.1% (active); in test [8], -91.9% (active); in [9] it was -86% (active); in test [10], 7.81% (active); in test [11], -30.8% (active); in test [12], -73% (active). Besides, the growth in test [13] is -86.1% (active); in [14], -51.2% (active); in test [15], 1.99% (active); in test [16] it was -85.2% (active); in test [17], -84.5% (active); in test [18] it was -49.3% (active). The growth in test [19] is -67.4% (active).

Regarding `CCC(CC)COC(=O)c1ccc(O)c(O)c1`, the growth is 81% in test [1]; 63.9% in [2]; 85.3% in test [3]; 50.3% in test [4]; 73.8% in test [5]; 31.1% in [20]. For the same compound, the growth in test [6] is -5.6% (active); in [7], 52%; in [8], 78.5%; in [10], 73.4%; in test [11] it was 102%; in test [12], 54.8%. Further, the growth in test [13] is 48.9%; in test [14], 65.7%; in test [15], 57.8%; in [16] it was 90.1%; in test [17] it was 34%; in test [18] it was 86.4%. Moreover, the growth in [19] is 86.1%.

Turning to `CC(C)c1ccc2nc3ccc(C(=O)NCCN4CCN(c5ccccc5)CC4)cn3c(=O)c2c1`, the growth in [1] was 50.5%; in test [2], 38.4%; in test [3], 86.8%; in test [4], 90.9%; in test [5], 65.2%; in test [20], 58.1%. For the same compound, the growth is 67.4% in test [6]; 57.3% in test [7]; 34.4% in test [8]; 80% in test [10]; 45.1% in [11]; 48.3% in test [12]. The growth in test [13] was 59.3%; in test [14], 3.14% (active); in test [15] it was 72.9%; in [16], 23.1%; in [17], 40.8%; in test [18], 60.2%. In [19], the growth is 63.8%.

The values above are taken from PubChem BioAssay (NCI).
